Pf growth 96h = inhibits malaria parasite growth, 96 h | 320,000 compounds, 6.9% hits | Potency, µM (highest dose often 28.7 µM), inactives show top-dose activity change, negative = inhibition, actives largely listed as inhibitors | P. falciparum luciferase reporter growth, 96 h
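Delayed-death screen, second-generation endpoint: infected erythrocytes, 2% hematocrit, 0.05% parasitemia final; 96 hours at 37 C, 5% CO2; luciferase detection reagent; luminescence decrease equals reduced growth.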
AmpC no deterg = blocks E. coli AmpC beta-lactamase in detergent-free assay; P00811; AmpC nitrocefin hydrolysis, absorbance 480 nm, 0.0001% Triton; Potency, µM (top dose mostly 57.1 µM), inactives show top-dose activity change, negative = inhibition, actives largely listed as inhibitors; 330,000 compounds, 0.52% hits; AID 485341;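 further: plate controls were no compound for no effect and no enzyme for full effect; nearly all actives have a fitted effect of over 20% in size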
Target sequence (P00811 whole entry, looked up): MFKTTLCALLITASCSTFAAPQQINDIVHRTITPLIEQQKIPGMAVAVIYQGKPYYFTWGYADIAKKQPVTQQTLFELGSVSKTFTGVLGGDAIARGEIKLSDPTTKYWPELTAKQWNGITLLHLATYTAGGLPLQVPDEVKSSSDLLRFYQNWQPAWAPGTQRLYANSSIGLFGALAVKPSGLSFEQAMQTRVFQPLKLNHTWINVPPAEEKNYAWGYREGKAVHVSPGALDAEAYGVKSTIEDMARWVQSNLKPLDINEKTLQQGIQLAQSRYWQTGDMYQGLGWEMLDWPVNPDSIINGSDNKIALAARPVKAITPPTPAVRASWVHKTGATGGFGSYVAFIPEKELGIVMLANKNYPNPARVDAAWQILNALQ
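20 mM phosphate pH 7.0 + 0.01% (detergent screen) or 0.0001% Triton X-100; 5.3 nM AmpC reagent; cpd preinc 15 min RT; nitrocefin (800 uM stock) to start; A480 q20 s × 4 min; Activity was normalised to no-enzyme and no-compound control wells.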
HCV inhibitor = blocks hepatitis C virus; 340,000 compounds, 3.4% hits; Huh7.5.1 HCVcc-Cre infection, luciferase reporter, 44 h; Potency, µM (highest dose often 41.8 µM), for the others: at the highest dose activity change, negative = inhibition, usual class: inhibitors
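A cell-based infection assay in which seeded cells (1,000 per well) receive test compound after 4 h, are inoculated with HCVcc-Cre at approximately 0.5 moi, and are incubated 44 h before luminescence detection.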
AmpC detergent = AmpC beta-lactamase inhibition with detergent present; P00811; AmpC hydrolysis of nitrocefin, absorbance 480 nm, 0.01% Triton; Potency, µM (doses to about 114 µM), without a hit: top-dose activity change, negative = inhibition, hits mostly inhibitors; 370,000 compounds, 0.041% hits;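 further: 0% = no-compound wells and -100% = no-enzyme wells; nearly all actives have a fitted effect of over 25% in size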
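AmpC (5.3 nM in the dispensed reagent) in 20 mM phosphate pH 7.0 with 0.01% (detergent screen) or 0.0001% Triton X-100 was preincubated with compounds for 15 min at room temperature. Nitrocefin was then added from an 800 uM solution, and hydrolysis was followed at 480 nm.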
Pf growth 48h = P. falciparum growth inhibition at 48 hours (one generation); P. falciparum luciferase growth in erythrocytes, 48 h; Potency, µM (titrated, usually from 28.7 µM), for inactives: at the top dose activity change, negative = inhibition, usual class: inhibitors; 310,000 compounds, 5.9% hits; AID 504832
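First compound was added to culture medium, then infected red cells at 0.1% parasitemia and 2% hematocrit (final). After incubation at 37 C under 5% CO2, luciferase detection reagent was dispensed and light output recorded.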
AMA1 RON2 block = inhibitors of Plasmodium falciparum AMA1-RON2 interaction; AlphaScreen AMA1-biotinylated RON2 peptide binding; Potency, µM (titrated, usually from 58.2 µM), inactives show at the top dose activity change, negative = inhibition, hits mostly inhibitors; 360,000 compounds, 0.2% hits; AID 720542;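 further: 0% = vehicle wells and -100% = peptide control; nearly all actives have a fitted effect of over 45% in size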
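AMA1 (3D7) with his tag at 25 nM final met compounds first, then biotinylated RON2 peptide at 25 nM; detection used donor plus acceptor beads, 10 µg/mL apiece, read by AlphaScreen after 30 min at room temperature.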
* marks the source's active call; other numbers are inactive results; ? = inconclusive; nt = no result shown; ! = not active in a repeat; [ ] = dose if it differs, or a comment. Compounds with a hit are over-represented: about 11% of the library has one in this group of screens. The call rests on the fitted dose curve; in most records, active means well fitted curve in the direction sought with a large enough effect; inconclusive means small, poorly fitted or top-dose-only effect, or another doubt; inactive means no such curve, though single readings can be large; an effect the other way counts as inactive or inconclusive. Unless noted, on the % scale 0 is the no-effect control and ±100 the full control effect; potency means the concentration at half of the fitted maximal effect.

SMILES	Pf growth 96h	AmpC no deterg	HCV inhibitor	AmpC detergent	Pf growth 48h	AMA1 RON2 block
COc1ccccc1NS(=O)(=O)c1cc(NC(=O)C(C)C)ccc1N1CCCCC1	?	-47%	?	-6%	-20%	10%
COC(=O)C1=CN(c2ccc(Cl)cc2)C=C(C(=O)OC)C1c1ccc([N+](=O)[O-])cc1	5.2µM*	23%	-28%	-2%	13µM*	-22%
Cc1cccc(-n2c(SCC(=O)NC3CCCC3)nnc2-c2ccoc2C)c1	22%	33%	-12%	?	13µM*	-1%
COc1cc2c3cc1Oc1c(OC)c(OC)cc4c1[C@H](Cc1ccc(cc1)Oc1cc(ccc1O)C[C@H]3N(C)CC2)N(C)CC4	nt	124%	11µM*	nt	nt	-28%
CCOc1ccc(NC(=O)c2sc3nc4c(cc3c2N)CN(Cc2ccccc2)CC4)cc1	nt	nt	nt	0%	nt	nt
CCOC(=O)c1cnc2c(OC)cccc2c1N1CCN(c2ccc(OC)cc2)CC1	9%	171%	?	4%	12µM*	-15%
O=C(Nc1ccc(C(=O)N2CCC(N3CCCC3)CC2)cc1)c1ccc(Br)o1	48%	1%	9%	2%	?	-16%
Cc1ccc(Cl)cc1N1CCN(C(=O)c2cn(C)c3ccc(S(=O)(=O)N4CCCC4)cc3c2=O)CC1	nt	nt	nt	1%	nt	nt
O=C(Cn1nnc2ccccc21)OCC(=O)c1ccc(Cl)c(Cl)c1	nt	-16%	-7%	-14%	?	7%
CCCN(CC(=O)Nc1ccccc1OC)C(=O)Cc1ccc2c(c1)CCC2	?	9%	2%	-11%	10µM*	9%
Cc1oc2cc3oc(=O)c(CCC(=O)NCCc4ccccc4F)c(C)c3cc2c1C	nt	nt	nt	0%	nt	nt
Cc1ccc(CN2CCSc3ccc(C(=O)Nc4ccc(C)cc4)cc32)cc1	nt	nt	nt	-8%	nt	nt
CCn1c(NCc2cccc(Cl)c2)nc2ccccc21	nt	nt	nt	7%	nt	nt
CC(=O)Nc1ccc(-c2cn3ccsc3n2)cc1	10µM*	-5%	6%	-9%	229%	-18%
O=C1c2cccc(Cl)c2C(=O)c2c1cccc2N1CCCC1	nt	nt	?	nt	nt	6.3µM*
COc1cccc(N2CCN(c3ccc4nnc(CCC(=O)Nc5cccc(C(C)=O)c5)n4n3)CC2)c1	-11%	-8%	14%	4%	16%	-7%
COc1ccc(/C=N/NC(=O)c2ccccc2O)cc1Cn1cc([N+](=O)[O-])cn1	59%	6.3µM*	1%	-5%	35%	57%
Cc1ccccc1-c1cc(-c2ccccc2O)n[nH]1	nt	-16%	7.1µM*	-8%	65%	78%
Cc1ccccc1C(=O)NCC(c1ccco1)N1CCc2ccccc2C1 (centres undefined)	-2%	-27%	-6%	?	-23%	1%
N#Cc1c(NC(=O)CSC2=NCCS2)sc2c1CCCC2	2.3µM*	-47%	?	-11%	?	-11%
CCCCCCCCCCCC[N+](C)(C)CCOc1ccccc1	2.4µM*	nt	nt	nt	4.3µM*	nt
CCOc1ccc(NC(=O)N2CC=C(c3c[nH]c4ccccc34)CC2)cc1	nt	nt	nt	24%	nt	nt
CCc1ccc(S(=O)(=O)Nc2ccc(O)c3ccccc23)cc1	8%	-38%	-16%	2%	9.3µM*	?
Nc1c(C(=O)Nc2ccc3c(c2)OCCO3)nnn1Cc1ccc(Cl)cc1	212%	-20%	-13%	?	101%	13%
COc1ccc(CNC(=O)Cc2c(C)c3cc4c(C)coc4cc3oc2=O)cc1	nt	nt	nt	1%	nt	nt
SMILES	Pf growth 96h	AmpC no deterg	HCV inhibitor	AmpC detergent	Pf growth 48h	AMA1 RON2 block
Cc1ccc2[nH]c(=O)c(CN(CCN3CCOCC3)C(=O)Nc3ccccc3F)cc2c1	7%[5.75 µM]	-20%	-1%	-14%	?	2%
CCN1C(=O)[C@@H]2[C@@H](c3ccc(-c4ccc(OC)cc4)cc3)N3CCCC[C@@]3(C(=O)OC)[C@@H]2C1=O	5.2µM*	73%	3.2µM*	0%	10µM*	-1%
CC(=O)Oc1cccc(C)c1	-1%	nt	nt	nt	-2%	nt
CCCS(=O)(=O)c1nc(S(=O)(=O)c2ccc(C)cc2)c(NCCCN2CCCC2=O)s1	9.3µM*	106%	?	?	-16%	1%
Cc1cc(Nc2ccc(Br)cc2)nc(-c2ccccc2O)n1	-10%	-46%	13µM*	0%	97%	10%
COc1ccc(C)cc1NS(=O)(=O)c1ccc(NC(=O)CN(c2cc([N+](=O)[O-])ccc2C)S(C)(=O)=O)cc1	18%	-3%	10µM*	-10%	?	-17%
Cc1c(Cl)cccc1-c1ccc(CNCCSc2nnnn2-c2ccccc2)o1	nt	nt	nt	-6%	nt	nt
CCOc1ccccc1NC(=O)c1c(NC(=O)Cc2ccc(OC)cc2)sc2c1CCC2	nt	nt	nt	8%	nt	nt
Cc1cc(O)c(C(c2ccc(F)cc2)N2CCN(c3ccccc3)CC2)c(=O)n1Cc1ccco1 (centres undefined)	nt	nt	nt	14%	nt	nt
O=C(Nc1ccccc1)N(Cc1c[nH]c2ccccc12)C1CCCCCC1	nt	nt	nt	-3%	nt	nt
O=S(=O)(c1ccc2c(c1)OCCO2)N1CCN(c2nc(-c3cccnc3)nc3ccccc23)CC1	?	-18%	nt	-4%	?	nt
Cc1nc2sccn2c(=O)c1CCN1CCC(=C(c2ccc(F)cc2)c2ccc(F)cc2)CC1	10µM*	121%	3.5µM*!	0%	10µM*	-30%
CCN(Cc1cccs1)C(=O)CN1C(=O)NC(c2ccccc2)(c2ccccc2)C1=O	13µM*	-4%	-6%	?	?	-10%
COc1cc(C(=O)Oc2ccccc2/C=N/NC(=O)c2ccc(Cl)cc2)cc(OC)c1OC	6%	0%	2.8µM*	-5%	13µM*	5%
Cc1ccc(C(C(=O)NC2CCCCC2)N(C(=O)Cc2c[nH]c3ccccc23)c2ccccc2)o1 (centres undefined)	?	-32%	-10%	-14%	9.3µM*	0%
COc1cccc(CN(C)CC(=O)Nc2cccc(S(N)(=O)=O)c2)c1OC	-16%	-3%	-6%	-19%	5%	24%
CC(=O)Nc1ccc(Nc2nc(-c3ccccc3)nc3ccccc23)cc1	-7%	-19%	10µM*	2%	-48%	-3%
COc1ccc(CNC(=O)C2CCCN(C(=O)N3CCOc4ccccc43)C2)cc1 (centres undefined)	nt	nt	nt	-1%	nt	nt
Cc1nc(N2CCOCC2)c2c(C(=O)N3CCN(c4cc(Cl)ccc4C)CC3)c(C)oc2n1	nt	nt	nt	20%	nt	nt
Nc1ccc(N=Nc2ccccc2)c(N)n1	50%	-31%	2%[8.37 µM]	?	111%	?
COc1ccc(N2CC(NC(=O)C3CCCCC3)CC2=O)cc1 (centres undefined)	nt	nt	nt	2%	nt	nt
O=c1c(Cl)c(Cl)cnn1Cc1ccccc1Cl	?	-16%	2.8µM*	13%	-1%	2%

Screens as filed in PubChem BioAssay.
